ERK EGF block = qHTS Assay for Inhibitors of the ERK Signaling Pathway using a Homogeneous Screening Assay; Stimulation with EGF | HEK293-V1b, EGF-stimulated phospho-ERK AlphaScreen | AID 1454, 2008 | 130,000 tested, 0.41% active | Potency, µM (titrated, usually from 11.5 µM), without a hit: top-dose activity change, negative = inhibition, actives largely listed as inhibitors; active = well fitted inhibition curve with a large enough effect;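 also: plate controls were stimulated vehicle wells for no effect and unstimulated vehicle basal for full effect; nearly all actives have a fitted effect of over 55% in size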
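Concentration-response of compounds against EGF-driven ERK phosphorylation in V1b-expressing HEK293 cells; 30 min preincubation, 5 min EGF, AlphaScreen detection; Normalized to DMSO basal and 25 nM EGF.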
* = called active by the depositor; [ ] = dose if it differs, or a comment. Many of the other results were omitted from the sample, so hits are more common in it than they were. Potency is read from the fitted curve at half-maximal effect.

SMILES	ERK EGF block
O=C1C(NS(=O)(=O)c2cccs2)=C(N2CCN(Cc3ccccc3)CC2)C(=O)c2ccccc21	15.8µM*
CC(=O)Nc1c(N)c2ccccc2oc1=O	3.5%
COC(=O)[C@H](CC(C)C)NC(=O)Nc1cccc(Br)c1	-12.4%
CC(=O)Nc1ccccc1OCc1nnc(-c2ccc(Cl)cc2)o1	-5.5%
CC1CCc2nc3sc4c(c3c(N)c2C1)CCCC4 (centres undefined)	-10.6%
COC(=O)[C@@H]1C[C@@H]2CC[C@@H](O)C[C@@H]2N1Cc1ccc(C(F)(F)F)cc1	-3.4%
Nc1c(O)ccc2c1C(=O)c1ccccc1C2=O	28.2µM*
COc1cc(CC(=O)OCC(=O)Nc2ccc([N+](=O)[O-])cc2)cc(OC)c1OC	-7.4%
CCOc1cc(S(=O)(=O)n2ccnc2)ccc1Br	7.8%
Cc1cccc(S(=O)(=O)N/N=c2\sc3ccccc3n2C)c1	3.9%[57.5 µM]
CCN(CC)S(=O)(=O)c1cccc(NC(=O)c2ccc(Br)cc2)c1	14.1µM*
CN(C)c1ccc(NC2=C(Cl)C(=O)c3ccccc3C2=O)cc1	14.1µM*
CC1CCCN(C2=C(NS(=O)(=O)c3ccc(Cl)cc3)C(=O)c3ccccc3C2=O)C1 (centres undefined)	10µM*
O=[N+]([O-])c1cccc(C(=S)N2CCN(c3ccccc3)CC2)c1	5.8%
Cc1cccc2cc(/C=N/NC(=O)c3ccccc3O)c(Cl)nc12	20µM*
CNC(=O)[C@H]1O[C@H](n2cnc3c(NCc4cccc(I)c4)nc(Cl)nc32)[C@@H](O)[C@@H]1O	-1.6%
Cc1ccc(NC(=S)NC2CCN(Cc3ccccc3)CC2)c(C)c1	2.7%
O=C(Nc1ccc2cn[nH]c2c1)c1ccccc1F	1.5%
Cc1cc(N/N=C/c2ccc(O)cc2O)nc(-n2nc(C)cc2C)n1	-2.8%
O=[N+]([O-])c1c(Nc2ccccn2)cc(Cl)c2nonc12	14.1µM*
OCCCNc1ncnc2sc(-c3ccccc3)cc12	5.9%
O=C(c1cccc([N+](=O)[O-])c1)N1CCCC(C(=O)N2CCCCCC2)C1 (centres undefined)	-12.5%[57.5 µM]
CC(C)C(=O)N1CCC2(CC1)Oc1ccc(Cl)cc1C(=O)C21CC(c2ccc(Cl)cc2)=NO1 (centres undefined)	-2.4%[57.5 µM]
O=C(NCc1ccco1)c1ccc(C(F)(F)F)cc1	6.5%
O=C(CN(C(=O)Cn1nnc(-c2ccc(F)cc2)n1)c1ccc(F)c(Cl)c1)NCC1CCCO1 (centres undefined)	23.4%
SMILES	ERK EGF block
C(=N\N1CCN(Cc2ccccc2)CC1)/c1ccccc1	10.4%[57.5 µM]
CN(C)CCCNc1ncnc2scc(-c3ccccc3)c12	2.9%
Cc1sc2ncnc(Nc3ccc(O)cc3)c2c1C	28.2µM*
Cc1cccc(N2CCN(C(=S)c3ccc([N+](=O)[O-])cc3)CC2)c1	17.8µM*
CC(C)(C)C(=O)NC(NC(=O)C(C)(C)C)c1ccc([N+](=O)[O-])cc1	-5.8%
Cc1ccc(Cl)cc1N1CCN(C(=S)NCc2ccco2)CC1	-7.1%
CCc1ccc(N=c2c([N+](=O)[O-])nn(-c3ccc4c(c3)OCCO4)n2O)cc1	28.2µM*
COc1ccc(CCN2C(=O)CC(NC34CC5CC(CC(C5)C3)C4)C2=O)cc1OC (centres undefined)	-4.6%
O=C(c1cccc(F)c1)N1CCCN(C(=O)c2cccc(F)c2)CC1	-8.8%
CC(=O)Nc1cccc(-c2csc(NCc3ccccc3)n2)c1	-9.6%
Cc1ccc2ncnc(Nc3ccccc3)c2c1	3.55µM*
CN(C)c1ccnc2c[cH-]cc12.[Fe].c1ccc(-[c-]2[c-](-c3ccccc3)[c-](-c3ccccc3)[c-](-c3ccccc3)[c-]2-c2ccccc2)cc1 (centres undefined)	3.16µM*
O=[N+]([O-])c1ccc(Nc2nc(Cl)nc(NCCO)n2)cc1	5.0%
CCCCCCN1C=C/C(=C\C=C(C#N)C#N)c2ccccc21	14.1µM*
Cc1ccc(Nc2nc(NCCCN3CCOCC3)nc(N)c2[N+](=O)[O-])cc1C	5.6%
C=C1C2CC[C@@]3(C)C(c4ccoc4)OC(=O)C[C@@]13OC1CC(O)C(C)(C)C(CC(=O)OC)[C@@]12C (some centres undefined)	-5.3%
CC(C)OC(=O)[C@H]1O[C@H](CCCCOCc2ccccc2)[C@@H](C)[C@H]2O[C@H]21	-13.4%
Cc1ccc2nc(-c3ccccc3)c(-c3ccccc3)nc2c1	-10.1%
CCCN1C(=O)/C(=C\C=C2/C=CN(CC)c3ccccc32)SC1=S	12.9%
COc1ccc(CNc2ncnc3c2[nH]c2cc(OC)c(OC)cc23)cc1	-6.0%[57.5 µM]
CC1CC1C(=O)OCC(=O)Nc1ccccc1Oc1ccccc1 (centres undefined)	12.2%
Cc1[nH]n(-c2ccc([N+](=O)[O-])cc2)c(=O)c1/C=N/N1CCOCC1	8.4%
COc1ccc([C@@H]2OC2(C(N)=O)C(N)=O)cc1	10.0%[57.5 µM]
Nc1ccc(N=Nc2ccccc2)c2ccccc12	17.8µM*
CCN(CC)c1ccc(/C=N/NC(=O)c2cccc(N3CCCC3=O)c2)cc1	4.5%
SMILES	ERK EGF block
Cc1cccc2cc(/C=N/NC(=O)c3ccncc3)c(Cl)nc12	-3.0%[57.5 µM]
Cc1ccnc(NC(=O)c2sc3cc(Cl)ccc3c2Cl)c1	4.0%
O=C(COc1ccccc1Cl)NC(=S)Nc1ccc(CN2CCOCC2)cc1	-11.7%
CC1=NN(c2ccccc2)C(=O)/C1=C\C=C1/N(C)c2ccccc2C1(C)C	12.6µM*
COc1ccc(OCCn2nnc(-c3ccc(Cl)cc3)n2)cc1	3.6%
Cc1nn(-c2ccccc2)c(N2CCCC2)c1/C=N/Nc1ccc(S(=O)(=O)Nc2ccccc2)cc1[N+](=O)[O-]	3.5%
CCN1CCN(c2cc(C)c3cc(NC(=S)N4CCCCC4)ccc3n2)CC1	7.5%
CN1/C(=C\C=C2/SC(=S)NC2=O)C(C)(C)c2ccccc21	25.1µM*
CCN(CC)c1ccc(NC(=O)CCNC(=O)c2ccco2)cc1	1.4%
CC(=O)OCCCn1c(C)[n+](C)c2cc(Cl)c(Cl)cc21	-0.8%
COc1ccccc1NC(=O)C(=O)N1CCCC1	-9.9%
CC1CCN(S(=O)(=O)c2ccccc2[N+](=O)[O-])CC1	-1.9%
O=C1NCCN1c1ncc([N+](=O)[O-])s1	-2.8%[25.7 µM]
Nc1nccnc1C(=O)OCC(=O)Nc1cccc(S(=O)(=O)N2CCCCC2)c1	13.2%
O=C1c2ccccc2C(=O)c2c(NCCCN(CCO)CCO)cccc21	28.2µM*
CN(C)CCOC(c1ccc(Cl)cc1)c1ccccn1 (centres undefined)	18.0%
CN(C(=O)COC(=O)c1ccc2c(c1)OCCO2)c1ccccc1	-13.0%
O=C(CSc1cccc[n+]1[O-])Nc1ccc(C(F)(F)F)cc1[N+](=O)[O-]	3.3%
COc1ccc(CC2(C)OC(c3ccc(Cl)cc3)=NN2C(C)=O)cc1 (centres undefined)	-2.4%
CC1(C)C=Cc2c(cc3occ(-c4ccc5c(c4)OCO5)c(=O)c3c2O)O1	12.4%
O=C(O)c1ccc(Sc2nnc3ccccn23)c([N+](=O)[O-])c1	4.7%[57.5 µM]
COc1ccc(-c2csc(Nc3ccccc3)n2)cc1	0.9%
Cc1cc2ccccn2c1C(=O)c1cc([N+](=O)[O-])cc([N+](=O)[O-])c1	28.2µM*
O=C(O)c1ccc(-c2nc(-c3ccccc3Cl)cs2)cc1	1.4%
CCOC(=O)c1c(NC(NC(=O)C(C)C)C(Cl)(Cl)Cl)sc2c1CCC2 (centres undefined)	5.4%
Cc1nc2ccc(NC(=O)Cc3c(F)cccc3Cl)cc2s1	3.1%[57.5 µM]
Cc1ccc(NC2SC(=O)N(Cc3cccc(C(=O)O)c3)C2=O)c(C)c1 (centres undefined)	-16.3%[57.5 µM]
Cc1nc2ccc(S(=O)(=O)Nc3cccc(-c4nc5cccnc5s4)c3)cc2s1	25.1µM*
O=C(CSc1nnc(Cc2ccsc2)o1)c1ccccc1	2.1%[57.5 µM]
